# Hits are enriched below; roughly 1.5% of the tested compounds scored in any of these assays.
# STK33 kinase inh – inhibitors of human STK33 kinase | Q9BYT3 | purified STK33, MBP phosphorylation, ADP-Glo luminescence | inhibition, % at 10 µM | actives 0.073% (n = 320,000) | AID 2661;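 active = inhibition at or above 25%, using the most active replicate where run in duplicate; inactive = inhibition below 25%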
# Dyrk1A ADPGlo – Dyrk1A (rat) kinase inhibition; inhibition, % at 12.5 µM; actives 0.43% (n = 310,000); ADP-Glo luminescence, NFATc1 peptide; Q63470; in the data active = inhibition above about 50%;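 note: plate controls were vehicle with enzyme for no effect and no enzyme for full effect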
# PP5 inh – PP5 (human) phosphatase inhibition; P53041; purified PP5c, OMFP substrate fluorescence; inhibition, % at 6.7 µM; actives 0.18% (n = 320,000); AID 1987;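 active = inhibition above the campaign's mean inhibition across all tested compounds plus 3 SD, cut at about 9.5% in these data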;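 note: 0% = DMSO only and 100% = 100 µM cantharidin control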
# PP1 counter – blocks human PP1-alpha phosphatase, a PP5 counter-screen. actives 0.9% (n = 320,000). inhibition, % at 6.7 µM. P62136. purified PP1alpha, OMFP fluorescence. AID 2235;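 active = inhibition above the mean inhibition of all tested compounds plus 3 SD, computed separately for each screening campaign, cut at about 15% in these data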
# Target sequence (P62136 whole entry, looked up): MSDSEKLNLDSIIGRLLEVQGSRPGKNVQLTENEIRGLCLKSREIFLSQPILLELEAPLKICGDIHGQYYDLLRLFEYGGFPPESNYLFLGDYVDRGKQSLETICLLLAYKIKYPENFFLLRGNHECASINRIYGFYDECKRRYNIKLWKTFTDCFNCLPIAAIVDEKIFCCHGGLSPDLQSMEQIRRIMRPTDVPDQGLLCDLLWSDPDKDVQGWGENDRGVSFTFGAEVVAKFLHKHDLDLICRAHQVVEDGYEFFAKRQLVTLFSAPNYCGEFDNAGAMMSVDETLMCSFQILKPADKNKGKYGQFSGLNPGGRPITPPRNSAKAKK
# HIF act – HIF pathway transcriptional activation. activation, % at 7.5 µM (by protocol). U2OS HRE-luciferase reporter, luminescence; normalized: DMSO 0%, desferrioxamine 100%. AID 1910. actives 0.32% (n = 300,000);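 active = mean activation of at least 10% of the iron chelator positive control signal, with at least half of replicates also reaching 10%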
# PP1 confirm – human PP1 phosphatase inhibition, confirmation | shares compounds with PP1 counter | purified PP1alpha, OMFP substrate fluorescence | inhibition, % at 6.7 µM | actives 52% (n = 1,900) | AID 2358;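 active = mean PP1 inhibition above a set limit taken from the earlier primary screen, cut at about 15% in these data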
# PP5 inh counter – inhibits human PP5 phosphatase in PP1 counter-screen. actives 4% (n = 1,900). inhibition, % at 6.7 µM. purified PP5c, OMFP fluorescence. shares compounds with PP1 counter;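 active = mean PP5 inhibition over triplicate wells above about 9.5% taken from the earlier PP1 screen, limit read from the data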
# * = called active by the depositor; . = not tested or not shown.
SMILES,STK33 kinase inh,Dyrk1A ADPGlo,PP5 inh,PP1 counter,HIF act,PP1 confirm,PP5 inh counter
CCOC(=O)C[C@H]1c2cc(F)ccc2S(=O)(=O)N1C(C)C,-6,2,-1,2,-1,.,.
Nc1c(C(=O)c2ccc(Br)cc2)oc2ccccc12,3,4,3,18*,1,-4,-3
COCCN(C(=O)c1csnn1)C(C(=O)NC1CCCC1)c1ccccc1F (stereo not drawn),-1,-6,-1,0,0,.,.
COc1ccc(NC(=O)c2cc3sccc3n2Cc2ccc(F)cc2)cc1OC,-1,-3,4,2,5,.,.
Cc1cc(NC(=O)C(C)SCC(=O)N(C)CC(=O)Nc2ccccc2Br)no1 (stereo not drawn),-2,-1,-3,1,1,.,.
NC(=O)CC(NC(=O)Cc1ccc(Br)cc1)c1ccc(NCCc2cccc(F)c2)c([N+](=O)[O-])c1 (stereo not drawn),0,3,1,18*,0,23*,-4
Cn1c(SCC(=O)c2ccc3c(c2)Cc2ccccc2-3)nnc1-c1ccccc1,0,0,3,26*,0,32*,-1
Cc1c(Cl)c(C(F)(F)F)nn1CC(=O)NCc1ccco1,-1,-2,-1,-3,0,.,.
CSc1nc(N(C)CCO)c2sc3nc(-c4ccco4)c4c(c3c2n1)CCC4,0,4,-1,30*,0,31*,-1
C(=N\Nc1nc2ccccc2[nH]1)/c1ccccn1,.,9,.,.,4,.,.
CCOC(=O)c1cnc(-n2nc(C)cc2C)nc1NC(C)c1ccccc1 (stereo not drawn),-1,2,2,39*,0,53*,5
Cc1ccccc1N1CCN(CCCN2C(=O)CC(=C(c3ccccc3)c3ccccc3)C2=O)CC1,1,1,2,3,0,.,.
CC(=O)Nc1ccc(NC(=O)Nc2ccc3c(c2)N(C)C(=O)CS3)cc1,.,2,2,-4,0,.,.
Cc1cc(C(F)(F)F)nn1CC(=O)NCc1ccco1,0,13,4,18*,0,-3,-6
COc1ccc(NC(=O)COC(=O)C2CC(=O)N(c3ccc(C)cc3)C2)cc1 (stereo not drawn),0,-2,-5,-4,-30,.,.
O=C1CCc2cc(S(=O)(=O)N3CCN(C(=O)c4ccco4)CC3)ccc2N1,1,1,5,71*,0,-2,-4
CC(C)(C)c1ccc(-c2nn(CCC#N)cc2/C=N/O)cc1,1,-1,4,32*,0,1,2
CC1CCCC(C)N1C(=O)COc1ccc(C(=O)N/N=C/c2ccc(C(=O)O)cc2)cc1 (stereo not drawn),0,5,1,-2,0,.,.
COc1ccc2c(c1OC)C(=O)OC2N1C(=O)CC[C@H]1C(=O)Nc1ccc(F)cc1F (stereo partly drawn),-3,1,-1,-3,0,.,.
Cc1ccc(NC(=O)c2cc(-c3ccco3)nc3ccccc23)cc1S(=O)(=O)N1CCOCC1,-1,0,1,23*,0,24*,3
CCCn1c(=O)c(C(=O)NNS(=O)(=O)c2ccc(Cl)cc2)c(O)c2ccccc21,-1,1,0,22*,0,16*,-4
CCCn1c(=O)c(C(=O)Nc2ncccc2C)c(O)c2ccccc21,1,0,3,24*,0,21*,-5
Cc1ccc(S(=O)(=O)n2ccc3c(OCCOCCNCc4ccc(F)cc4)cccc32)cc1,-1,2,3,18*,1,-1,2
O=C1CC(c2cccc(Cl)c2)CC(O)=C1C=NC1CCCC1 (stereo not drawn),-1,5,2,-5,0,.,.
Cn1c(SCC(=O)Nc2ccc(NC(=O)c3cccc(F)c3)cc2)nnc1-c1ccncc1,-1,.,-1,-1,0,.,.
Cc1ccc(C)c(NC(=O)CSc2nc3nc(-c4cccs4)cc(C(F)(F)F)c3c(=O)[nH]2)c1,-4,-5,3,23*,0,14,-1
CC(=O)N1CCN(C(=O)c2ccccc2NS(=O)(=O)c2ccc(F)cc2)CC1,-1,.,-2,-1,.,.,.
